Hits are enriched below; roughly 2.8% of the tested compounds scored in any of these assays.
HTT aggregate = mutant huntingtin aggregation inhibition; AID 1688; Potency, µM (top dose mostly 46.1 µM), for the others: at the top dose activity change, negative = inhibition, hits mostly inhibitors; 1.1% of 220,000 active; PC12 HttQ103-GFP aggregates, Acumen cytometry, 40 h; further: on the % scale 0 is the no-effect control and ±100 the full control effect; nearly all actives have a fitted effect of over 60% in size
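Ecdysone-promoter PC12 model expressing HTT exon 1 Q103 fused to GFP, induced by tebufenozide at 100 nM final. Compounds titrated; aggregates sized 1–25 µm scored on a 488 nm laser cytometer.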
HTT cytoprotect = protects HTT-Q103 PC12 cells, measured by ATP. PC12 HTT-Q103 induced, cytoprotection, ATP luminescence, 40 h. Potency, µM (titrated, usually from 56.4 µM), for inactives: cytoprotection (ATP increase), usual class: activators. 0.14% of 230,000 active. AID 1471; further: % of control where 0% means no effect; nearly all actives have a fitted effect of over 45% in size
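Rat PC12, Q103 Htt exon1-GFP fusion, ecdysone promoter; tebufenozide inducer 100 nM final; compound titration; qHTS, 1500 cells/well; ATPlite luminescent read.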
HepG2 viability = HepG2 cytotoxicity, counter-screen for TGF-b inhibitors. Potency, µM (series often up to 46.1 µM), for the others: at the highest dose activity change, negative = cytotoxicity, most hits filed as cytotoxic. 0.76% of 410,000 active. AID 588856. HepG2 CAGA-GFP viability, ATP luminescence, 18 h
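CellTiter-Glo luminescence gave cytotoxicity after 18 hours at 37 degrees C. The cells were HepG2 CAGA-GFP in 1% FBS DMEM, stimulated with 500 pg/mL TGF-beta after compound addition. %Activity was normalised to no-cell wells (complete cell-killing) and DMSO (no toxicity), and curves were fitted and classified.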
ATXN viability = reduces viability in counter-screen for ATXN expression inhibitors | 0.49% of 400,000 active | Potency, µM (series often up to 56.7 µM), most hits filed as cytotoxic | S2 cells (HEK-293 line with an ATXN2-luciferase reporter) viability, CellTiter-Fluor protease fluorescence, 24 h | AID 651635; further: nearly all actives have a fitted effect of over 40% in size
TGFb inhibitor = inhibitors of TGF-b signaling; 1.2% of 410,000 active; Potency, µM (top dose mostly 46.1 µM), for inactives: top-dose activity, negative = inhibition, usual class: inhibitors; HepG2 CAGA-GFP TGF-b/SMAD3 reporter, GFP fluorescence, 18 h; TGF-beta stimulated, 500 pg/mL final; AID 588855; further: on the % scale 0 is the no-effect control and ±100 the full control effect; nearly all actives have a fitted effect of over 65% in size
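HEPG2 CAGA-GFP cells (1000/well, DMEM with 1% FBS) were pre-incubated 2 h at 37 degrees C, given compound by pin tool, then stimulated with TGF-beta at 500 pg/mL final for 18 h before per-cell GFP fluorescence imaging.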
ATXN2 expr inh = inhibitors of ATXN2 expression | HEK-293 ATXN2-luciferase reporter, luminescence, 24 h | Potency, µM (titrated, usually from 57 µM), for inactives: at the top dose activity change, negative = inhibition, actives largely listed as inhibitors | 0.72% of 360,000 active | AID 1745845; further: on the % scale 0 is the no-effect control and ±100 the full control effect; nearly all actives have a fitted effect of over 55% in size
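qHTS (up to 57 uM final) was run with 24 h compound exposure of reporter cells at 37 °C. Each well was multiplexed: SteadyGlo luminescence measured ATXN2-luciferase expression after a fluorogenic Gly-Phe-AFC viability readout (25 uM final).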
* = called active by the depositor; i = inactive; ? = inconclusive; · = not tested or not shown; ! = not active in a repeat; [ ] = dose if it differs, or a comment. The call rests on the fitted dose curve; in most records, active means well fitted curve in the direction sought with a large enough effect; inconclusive means small, poorly fitted or top-dose-only effect, or another doubt; inactive means no such curve, though single readings can be large; an effect the other way counts as inactive or inconclusive. Potency means the concentration at half of the fitted maximal effect.

SMILES | HTT aggregate | HTT cytoprotect | HepG2 viability | ATXN viability | TGFb inhibitor | ATXN2 expr inh
CNCC(=O)c1c[nH]c2ccccc12 | · | · | -11% | · | -11% | ·
CO[C@H]1COC(=O)[C@@H](C)COC(=O)[C@@H](COCc2ccccc2)NC(=O)C/C=C\[C@H]1C | · | -4%[10 µM] | · | · | · | ·
Cc1ccc(N2CC(C(=O)NCCS(=O)(=O)N3CCN(c4ccc(F)cc4)CC3)CC2=O)cc1 (stereo unspecified) | · | · | 1µM*! | i | 17% | -6%
COc1ccc(NC(=O)/C=C/c2ccc(S(=O)(=O)N3CCOCC3)cc2)cc1 | · | · | -13% | i | 0% | 8%
COc1ccccc1C(=O)N1CCN(Cc2ccc3c(c2)OCO3)CC1 | 2.8µM* | 3%[10 µM] | -17% | i | 8% | -10%
O=C(Nc1ccc(F)c(F)c1)c1cc(S(=O)(=O)NC2CCCCCC2)ccc1F | · | · | -97% | · | ? | ·
CCOC(=O)/C(C#N)=N/Nc1ccc(S(=O)(=O)N2CCc3ccccc32)cc1 | -10% | · | -30% | i | 11µM* | -14%
COC(=O)C1=C(C)NC(C)=C([N+](=O)[O-])[C@H]1c1ccccc1C(F)(F)F | · | -10% | -7% | · | ? | ·
Cc1ccc(S(=O)(=O)N2CC3(O)CN(C(=O)OC(C)C)N(C(=O)OC(C)C)CC3(OC(=O)NCC3CCCCC3)C2)cc1 (stereo unspecified) | · | · | -26% | 14µM* | ? | ?
CCc1ccccc1NC(=O)Cn1c(-c2nonc2N)nc2ccccc21 | · | · | -1% | · | -22% | ·
CC(C)c1nc(N2CCN(C(=O)c3ccccc3)CC2)c(C#N)c2c1COC(C)(C)C2 | 14µM* | -13% | -8% | i | -9% | -31%
COc1ccc(CCNC(c2ccc(F)cc2)c2nnc(-c3ccccc3Cl)o2)cc1OC (stereo unspecified) | · | · | -20% | ? | 18µM* | -33%
CNC[C@@H](CC1CCCCC1)NC[C@H](CC(C)C)NCCc1cccc(C(F)(F)F)c1 | · | · | 10µM* | · | ? | 14µM*
COc1ccc2sc(N(CCN(C)C)C(=O)/C=C/c3cccs3)nc2c1 | -18% | -10% | 20µM* | ? | ? | ·
CCC1CN(CCNC(=O)C2CCCCN2C)Cc2cc(OC)ccc2O1 (stereo unspecified) | · | · | · | i | · | ·
Oc1c(C(Nc2cccc(C(F)(F)F)c2)c2cccnc2)ccc2cccnc12 (stereo unspecified) | ? | 11%[10 µM] | -53% | i | ? | ?
O=C1c2ccccc2C(=O)C12OC2c1cccc2ccccc12 (stereo unspecified) | 35µM* | -5%[10 µM] | 7% | i | -7% | -18%[11.3 µM]
COc1ccc(C(=O)/C=C/c2ccccc2)c(O)c1 | 19% | 17% | -56% | ? | ? | -30%
Cc1nn(CC(=O)N2c3ccccc3NC(=O)C2(C)C)c(C)c1[N+](=O)[O-] | 24% | 0% | 1% | i | ? | ·
COc1cc2c(cc1OC)[C@@H]1C(=O)c3ccc4c(c3O[C@@H]1CO2)C=CC(C)(C)O4 | · | -55%[1.9 µM] | · | · | · | ?
S=C(NCCCc1cnc[nH]1)NCCCN(Cc1ccc(Cl)cc1)c1ccc(Br)cn1 | · | · | -98% | 28µM* | ? | ?
Oc1ccc(C[C@H]2CNCCN2CCc2cc(C(F)(F)F)cc(C(F)(F)F)c2)cc1 | · | · | -108% | · | ? | ?
NC1=C(Cl)C(=O)c2ccc(S(N)(=O)=O)cc2C1=O | · | · | 0.56µM* | 3.5µM* | ? | 3.5µM*
Brc1ccc(C2C3=C(Nc4ncnn42)c2ccccc2OC3c2ccncc2)cc1 (stereo unspecified) | 10µM* | -61% | -54% | i | ? | -18%
CC1CCCCN1S(=O)(=O)c1ccc(C(=O)Nc2nnc(-c3ccccc3Cl)o2)cc1 (stereo unspecified) | ? | -25%[10 µM] | 6% | i | -22% | ?
SMILES | HTT aggregate | HTT cytoprotect | HepG2 viability | ATXN viability | TGFb inhibitor | ATXN2 expr inh
CC1Cc2ccccc2N1S(=O)(=O)c1cccc(C(=O)NCc2ccccn2)c1 (stereo unspecified) | · | · | 20µM* | i | ? | ·
O=C(COC(=O)c1oc2ccccc2c1CSc1ccc(Cl)cc1)NC1CCCC1 | -10% | -3%[10 µM] | -4% | i | -28% | ·
COc1ccc(Nc2nc(N3CCCCC3)c3ccccc3n2)cc1 | 18µM* | -82% | -62% | ? | ? | ?
COc1ccc(-c2csc(NC(=O)CSc3n[nH]c(N)n3)n2)cc1 | -10% | -1% | 7% | · | 14% | 3%
CC(C)(C)c1ccc(Cn2nnc3c(=O)[nH]c(C4CCN(C(=O)Cc5cccs5)CC4)nc32)cc1 | 13µM* | -25% | -56% | ? | ? | ?
Clc1ccccc1-c1nccc(NCCN2CCOCC2)n1 | · | 5% | · | · | · | ·
c1ccc(-c2nnc(-c3ccccn3)nc2NC2CCCCC2)cc1 | 3.5µM* | -38%[10 µM] | -14% | i | ? | ?
COc1cccc(-n2nnc3c(=O)n(Cc4c(F)cccc4Cl)cnc32)c1 | 3.2µM* | -9%[0.074 µM] | 4% | i | -8% | 6%
CC(=O)NC[C@@H]1CN(c2ccc(N3CCOCC3)c(F)c2)C(=O)O1 | -16% | ? | · | · | · | ·
O=[N+]([O-])c1ccc(NC(c2ccccc2)c2ccc3cccnc3c2O)cc1 (stereo unspecified) | · | · | -1% | i | -7% | 2.8µM*
COc1ccc(S(=O)(=O)N2CCN(c3cc(-c4ccccc4)nc4ncnn34)CC2)cc1 | 13µM* | 4%[10 µM] | -16% | i | ? | -25%
O=C(NCCCCN1CCOCC1)c1cc2ccccc2o1 | · | · | · | · | · | 13%
COc1ccccc1CC(=O)N1CCN(c2cccc(C(F)(F)F)c2)CC1 | 13µM* | 11%[10 µM] | -21% | i | ? | -30%
O=S(=O)(NCCNC/C=C\c1ccc(Br)cc1)c1cccc2cnccc12 | · | -13%[1.9 µM] | · | · | · | ·
CC(=O)C[C@H]1c2cc(F)cc(F)c2S(=O)(=O)N1C1CCN(Cc2ccccc2)CC1 | · | · | 3% | · | -20% | ·
CN1/C(=C\C(=O)Nc2ccc(F)cc2)C(C)(C)c2ccccc21 | 6.3µM* | -25%[10 µM] | -23% | i | -9% | -3%
CC(C)(C)OC(=O)N1CCN(/[N+]([O-])=N/Oc2ccc([N+](=O)[O-])cc2[N+](=O)[O-])CC1 | · | · | -100% | · | ? | ·
CCCCC[C@H](O)/C=C/C1C(=O)C=C[C@H]1C/C=C\CCCC(=O)OC (stereo partly specified) | · | · | -76% | · | 22µM* | ?
O=C(Nc1ccccc1C(=O)O)c1ccc(NC(=O)c2ccc(Br)o2)cc1 | 10%[1.84 µM] | 2.2µM* | -21% | i | 10% | -4%
O=c1oc2ccccc2c(NC2CCCCC2)c1NS(=O)(=O)c1ccc(F)cc1 | · | · | -23% | i | 13% | -1%
COc1ccccc1C1CC(c2cccs2)=Nc2ccccc2S1 (stereo unspecified) | 8% | 2% | 6% | i | ? | 11%
CCOC(=O)c1ccc(N2C(=O)c3[nH]nc(-c4ccc(OC)cc4)c3C2c2cccc(O)c2)cc1 (stereo unspecified) | · | · | 10µM* | · | 16µM* | ?
